Results reported in PubChem BioAssay (NCI).
About 83,000 compounds went through this panel and 20% of them were active in at least one assay; those are over-represented in the sample as a whole.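 Assay: single dose, 48 h. Readout: percent growth (0 = no net growth; negative = cell death). Active: <10.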 Values without a mark were called inactive. Activity calls are given as the source filed them.

Legend:
Assay in all cases: NCI-60 one-dose screen, 48 h (100 = growth as untreated, 0 = no growth, -100 = all killed)
Conditions in all cases: 10 µM unless noted
[1] = tested on: NCI-H23 lung
[2] = tested on: NCI-H226 lung
[3] = tested on: NCI-H322M lung
[4] = tested on: HOP-62 NSCLC
[5] = tested on: NCI-H460 lung
[6] = tested on: HOP-92 NSCLC
[7] = tested on: NCI-H522 lung
[8] = tested on: A549/ATCC NSCLC
[9] = tested on: 786-0 renal
[10] = tested on: COLO 205 colon
[11] = tested on: DU-145 prostate
[12] = tested on: K-562 leukemia
[13] = tested on: MALME-3M melanoma
[14] = tested on: MDA-MB-231 breast
[15] = tested on: RXF 393 renal
[16] = tested on: SF-268 CNS
[17] = tested on: SF-295 CNS
[18] = tested on: SF-539 CNS
[19] = tested on: UACC-257 melanoma
[20] = tested on: M14 melanoma

Structure (SMILES) | growth [1] | growth [2] | growth [3] | growth [4] | growth [5] | growth [6] | growth [7] | growth [8] | growth [9] | growth [10] | growth [11] | growth [12] | growth [13] | growth [14] | growth [15] | growth [16] | growth [17] | growth [18] | growth [19] | growth [20]
CC(=O)OC1CCC2(C)C(CCC3C2CC(=O)C2(C)C3CC(Sc3ccc(N(CCCl)CCCl)cc3)C2C(C)=O)C1 (stereo not given) | 97.3% | 83.7% | 104% | 108% | 32.5% | 109% | 83% | 55.6% | 82.6% | 9.14% (active) | 100% | 7.43% (active) | 139% | 85.6% | 107% | 85.9% | 67.6% | 13.7% | 90.3% | 81%
Cc1ccc(N2COOC3(OOC2)C2CC4CC(C2)CC3C4)cc1 | 89.5% | 108% | 98.7% | 93.1% | 103% | 95.5% | 92.5% | 98.7% | 96.1% | 110% | 109% | 72.6% | 110% | 112% | 115% | 97.9% | 95.5% | 96.5% | 95.3% | 97.8%
COc1ccc(C/C(C)=C(\c2ccc(OCCN3CCOCC3)cc2)c2ccc(OC(=O)Cc3ccccc3)cc2)cc1 | -18.3% (active) | -26.6% (active) | -8.3% (active) | -74.1% (active) | -73.3% (active) | -76.7% (active) | -87.6% (active) | 0.132% (active) | -94.7% (active) | -90.1% (active) | 9.74% (active) | -24.7% (active) | -79.5% (active) | -48.4% (active) | -83.3% (active) | -21.3% (active) | -57.6% (active) | -85.4% (active) | -89.2% (active) | -66.9% (active)
O=C1Nc2ccccc2C2c3cccn3-c3ccccc3CN12 (stereo not given) | 70.6% | 78.2% | 91.5% | 34.5% | 43.7% | 29.7% | -7.83% (active) | 34.4% | 66.3% | 39.5% | 84.8% | 12.4% | 52% | 39.2% | 59.8% | 75.1% | 59.8% | 55.1% | 57.3% | 20.2%
CC1(C)N=C(N)N=C(N)N1c1ccc(OCCCNC(=O)Nc2ccc(S(=O)(=O)F)cc2)c(Cl)c1 | 27.3% | 40.1% | 52.5% | 49% | 14.4% | 78.6% | 21.5% | 18% | 27.5% | 31.5% | 32.4% | 25.2% | 55.2% | 65.1% | 49.4% | 32.3% | 21.7% | 16.5% | 26.4% | 35.3%
COC(=O)N[C@H]1CCc2c(Br)c(OC)c(OC)c(OC)c2-c2ccc(SC)c(=O)cc21 | 31.3% | 12.5% | 28% | 29.7% | -14.1% (active) | -0.443% (active) | 8.44% (active) | 18.3% | 10.9% | -52.5% (active) | -1.4% (active) | 6.78% (active) | 28.6% | -12.3% (active) | 16.8% | 17.7% | 9.53% (active) | -6.59% (active) | 67.4% | 2.58% (active)
CCCCCCC(=O)NC1=C(N2CC2)C(=O)C(NC(=O)CCCCCC)=C(N2CC2)C1=O | 33.6% | 75% | 79.5% | 47.2% | 24% | 65.3% | 39.2% | 42.3% | 33.6% | 3.58% (active) | 15.6% | 70.7% | 7.93% (active) | 24.8% | 25.7% | 52.9% | 29.7% | 61.7% | 34.2% | 20.5%
COc1ccc2c(c1)c(C1(O)CC(CSC#N)OC1=O)cn2C(=O)c1ccc(Cl)cc1 (stereo not given) | 89.3% | 94.8% | 73.5% | 104% | 104% | 109% | 95.9% | 98.6% | 102% | 127% | 114% | 98.5% | 81.9% | 92.9% | 114% | 106% | 90.2% | 96.3% | 95.5% | 96.4%
CC1CN1CCCCN1CC1C (stereo not given) | 109% | 106% | 101% | 109% | 104% | 88.2% | 66.4% | 101% | 103% | 115% | 105% | 83.6% | 103% | 125% | 115% | 98.6% | 101% | 103% | 83.9% | 107%
COC(=O)[C@@H](C)C[C@H](Cc1ccccc1)NC(=O)c1csc([C@@H](C[C@H](C(C)C)N(C)C(=O)[C@@H](NC(=O)[C@H]2CCCCN2C)C(C)C)OC(C)=O)n1 | 23.7% | 32.4% | 46.8% | 0.881% (active) | 2.4% (active) | -13.5% (active) | -31.7% (active) | 14% | 4.12% (active) | -69.9% (active) | 10.3% | 1.46% (active) | 51.5% | 1.38% (active) | 75.3% | 17.1% | -2.48% (active) | -23% (active) | 41.7% | -32.1% (active)
O=C(Nc1ccc(O)cc1)C(Cl)(Cl)Cl | 101% | 101% | 102% | 104% | 105% | 105% | 91.2% | 98.4% | 95.2% | 102% | 108% | 98.2% | 96.8% | 98.4% | 107% | 101% | 99.8% | 93.1% | 90.2% | 91.2%
COc1ccc(NC([Se])=NC23CC4CC(CC(C4)C2)C3)cc1 | -23% (active) | -32.7% (active) | 3.73% (active) | -0.819% (active) | -8.63% (active) | -6.73% (active) | -32.6% (active) | -0.959% (active) | -42.1% (active) | -32.1% (active) | 2.16% (active) | 12.3% | -18.5% (active) | -44.4% (active) | -41% (active) | 38.5% | -23.6% (active) | -6.89% (active) | -45.5% (active) | -6.57% (active)
Cn1cc(-c2csc(-c3cn(CCCCN4CCCCC4)c4ccccc34)n2)c2cccnc21 | 42.7% | 68.2% | 88.2% | 51.6% | -44.9% (active) | 46.3% | 48% | -47.1% (active) | -85.1% (active) | -73.7% (active) | 21% | -57.8% (active) | -66.9% (active) | -63.5% (active) | -84.5% (active) | 1.24% (active) | -18% (active) | -73.2% (active) | -67.3% (active) | -80.3% (active)
Cn1cc(-c2csc(-c3cn(CCCCN4CCCCC4)c4ccc(F)cc34)n2)c2cccnc21 | 79.8% | 74.6% | 81.5% | 88.8% | 89.3% | 51.7% | 86.2% | 92.6% | -62% (active) | 96.7% | -81% (active) | -76.1% (active) | -68.4% (active) | 71.4% | 26.8% | 72% | 99.7% | 75.3% | -42.6% (active) | -78.7% (active)
CCCC(C)C1(CC)C(=O)NC(=O)N(C)C1=O (stereo not given) | 100% | 85.5% | 100% | 85.1% | 106% | 92% | 80.7% | 79.1% | 94.3% | 99.6% | 107% | 102% | 90.1% | 107% | 119% | 100% | 102% | 96.4% | 83.6% | 101%
